Out of some 410,000 compounds screened, about 18,000 (4.4%) were called active. About 7% were inconclusive and are not listed. This is one part of a sample in which actives are shown more often than they occur. Values without a mark were called inactive. No stated cut-off is given here; in the data, active means activity change below about -60%; inconclusive means no clear call, values can overlap the other calls; inactive means above about -39%.
On the % scale 0 is the no-effect control and ±100 the full control effect.

The nature of this test: qHTS Assay for inhibitors of the human cytomegalovirus (HCMV). To be noted: HFF cells, HCMV-luciferase reporter, 72 h; at 57.5 µM; active compounds read low. An outline of the steps:
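Compounds were evaluated in HFFs infected with an HCMV luciferase reporter virus (MOI 1 PFU/cell). Luciferase in lysates collected 72 h post infection served as the replication measure.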
For the molecule `CCOC(=O)[C@]12CCCC=C1N(CCC1=CCCCC1)C(=O)[C@H](CC(=O)NCCCCc1ccccc1)C2`, the activity change, negative = inhibition was -18.4%.
For `Cc1noc(C)c1S(=O)(=O)N(C)C[C@H]1Oc2c(NC(=O)Nc3ccc4c(c3)OCO4)cccc2C(=O)N([C@H](C)CO)C[C@@H]1C`, the activity change, negative = inhibition is 22.1%.
Regarding `COc1ccc(-n2c(=O)c3c(c4cc(OC)ccc4n3C)n(Cc3cccc(C)c3)c2=O)cc1`, the activity change, negative = inhibition was -5.82%.
As to `Cc1ccn(CC(=O)NC2CCCN(Cc3ccccc3F)C2)n1` (stereo not given), the activity change, negative = inhibition was -8.34%.
Regarding `CCOC(=O)N1CCN(C(=O)COCc2cc(-c3ccc4c(c3)OCO4)on2)CC1`, the activity change, negative = inhibition is -33.7%.
`CCOC(=O)c1cccc(NC(=O)Cn2cnc3nc4c(cc3c2=O)CCCC4)c1`: the activity change, negative = inhibition was 4.14%.
Turning to `CCOc1ccc(NC(=O)Cn2cc(C(=O)c3ccc(C)cc3)c(=O)c3cc4c(cc32)OCCO4)cc1`, the activity change, negative = inhibition is 11.7%.
The figure for `Cc1ccc(C)c(OCC(=O)Nc2sc3c(c2C#N)CCCC3)c1C` is -17.4%.
The same measure for `COc1ccc2c(Cl)c(-c3nnco3)sc2c1`: -7.84%.
For `N#CCC(=O)NC(=O)NCC1CC1`, the activity change, negative = inhibition was -12.8%.
With `COC(=O)c1ccccc1NC(=O)c1ccc(COc2ccccc2Cl)o1`, the activity change, negative = inhibition is 14.7%.
In the case of `O=Nc1c(O)cc(O)c2ccccc12`, the activity change, negative = inhibition is 13.3%.
The same measure for `COc1ccccc1CNC(=O)C(Cc1ccccc1)NS(=O)(=O)c1ccc2c(c1)oc(=O)n2C` (stereo not given): 5.72%; for `CCCNC(=O)C1CCC(Cn2c(=O)c3sccc3n(Cc3ccccc3F)c2=O)CC1` (stereo not given): 1.25%; for `O=C(Nc1nnc(C2COc3ccccc3O2)o1)c1ccc(F)cc1` (stereo not given): -81.3% (active).
Consider `Cc1ccccc1NC(=O)Cn1c(=O)n(CCc2ccccc2)c(=O)c2ccccc21`, for which the activity change, negative = inhibition was 24.5%.
Turning to `COc1ccc(C(=O)N(Cc2ccccc2)c2ccc(C)cc2)cc1S(=O)(=O)N1CCOCC1`, the activity change, negative = inhibition is -15.2%.
The same measure for `O=C(CCc1nc(CN2CCN(S(=O)(=O)c3ccc(Cl)cc3)CC2)no1)N1CCCCC1`: 30.2%; for `COc1ccc(CCNc2ncnc3c2cnn3-c2ccc(C)cc2)cc1`: -8.18%.
As to `CC(C)CCOc1ccc(C(=O)C[N+]2(C)CCOCC2)cc1`, the activity change, negative = inhibition is -4.43%.
The same measure for `COc1ccc(C(=O)Oc2ccc(-c3nnco3)cc2)cc1S(=O)(=O)N1CCOCC1`: -83.8% (active).
For `Cc1cc(C(=O)OCC(=O)c2c(N)n(C)c(=O)n(C)c2=O)c(C)o1`, the activity change, negative = inhibition was -20.6%.
Consider `Cn1c(=O)c2c(nc(SCC(=O)Nc3ccc(F)cc3)n2Cc2ccc(Cl)cc2)n(C)c1=O`, for which the activity change, negative = inhibition was -3.29%.
With `CCc1cccc(NC(=O)c2cnc(N3CCOCC3)c3ccccc23)c1`, the activity change, negative = inhibition is 10.1%.
In the case of `CCOc1ccc(C(=O)/C=C/c2cn(CC(O)CN3CCCCCC3)c3ccccc23)cc1` (stereo not given), the activity change, negative = inhibition is -29%.
Take `O=C(NCCc1ccc(Cl)cc1)c1ccc2nc(CCc3ccccc3)oc2c1`: the activity change, negative = inhibition was 44.3%.
Consider `Cc1ncoc1C(=O)N1CCCC(C(=O)c2ccc3c4c(cccc24)CC3)C1` (stereo not given), for which the activity change, negative = inhibition is -68.2% (active).
On to `COc1ccc(NC(=O)COCc2cc(-c3ccco3)on2)cc1`, for which the activity change, negative = inhibition was 10.4%.
For the molecule `CCCSc1nc(NCc2ccco2)c2c3c(sc2n1)COC(C)(CC)C3` (stereo not given), the activity change, negative = inhibition was -2.99%.
Regarding `Cc1cc(C)cc(NS(=O)(=O)c2cc3c(cc2C)NC(=O)CO3)c1`, the activity change, negative = inhibition was -26.3%.
`O=C(Nc1ccccc1Br)c1cc(CN2CCCC2)on1`: the activity change, negative = inhibition is 27.2%.
On to `O=C(CN1CCN(c2ccc(Cl)cc2)CC1)NCc1cccs1`, for which the activity change, negative = inhibition is -26.2%.
The same measure for `O=C(N/N=C/c1ccc([N+](=O)[O-])o1)c1cn(-c2ccccc2)nc1-c1ccc(F)cc1`: -65.8% (active).
`Cc1ccc(S(=O)(=O)N(Cc2nc(-c3ccc(Cl)cc3)no2)C2CCCCC2)cc1`: the activity change, negative = inhibition was -16.3%.
Take `Cc1ccc(CNC(=O)CSc2c3c(nc4cc(Cl)ccc24)CCCC3)cc1`: the activity change, negative = inhibition is -19.8%.
In the case of `COc1ccc(N=CN2c3ccccc3-n3cccc3C2CCc2ccccc2)cc1` (stereo not given), the activity change, negative = inhibition is 29.9%.
Regarding `Cc1ccc(C)c(S(=O)(=O)c2nnn3c2nc(N2CCOCC2)c2sccc23)c1`, the activity change, negative = inhibition is 28.6%.
With `O=C(Nc1ccc2ccccc2c1)Nc1ccc2snnc2c1`, the activity change, negative = inhibition was -97.2% (active).
As to `Cc1ccc(N2CCN(c3ccc([N+](=O)[O-])cn3)CC2)c(C)c1`, the activity change, negative = inhibition was -6%.
As to `COc1ccc(NC(=O)CSc2nnc(-c3nnn(-c4ccc(F)cc4)c3C)o2)cc1`, the activity change, negative = inhibition was 10.5%.
With `CCOc1cc(/C=N/NC(=O)c2cccc(S(=O)(=O)N3CCOCC3)c2)ccc1OCC(=O)N(C)C`, the activity change, negative = inhibition is -10.8%.
As for `CC(=O)OC1CCC2(C)C(=CCC3C4CC(=O)N(O)C(=O)C4(C)CCC32)C1` (stereo not given), the activity change, negative = inhibition is 17.9%.
Consider `Fc1ccccc1/C=N/Nc1cc(N2CCCCC2)ncn1`, for which the activity change, negative = inhibition was 76.3%.
Take `O=C(Nc1cccc(Cl)c1N1CCOCC1)c1cccnc1`: the activity change, negative = inhibition was -21.6%.
In the case of `CCOC(=O)C(=Cc1ccccc1OC)C(=O)OCC`, the activity change, negative = inhibition is -65.2% (active).
For `Cn1ccc(=Nc2ccc(NC(=O)c3ccc(N=c4ccn(C)c5ccc([N+](=O)[O-])cc45)cc3)cc2)cc1`, the activity change, negative = inhibition is -96.1% (active).
In the case of `O=C(NCC(c1cccnc1)N1CCc2ccccc21)c1cccc(C(F)(F)F)c1` (stereo not given), the activity change, negative = inhibition was -36.7%.
The same measure for `O=c1c2ccccc2nc2n1C(CSCc1ccccc1)CS2` (stereo not given): -74.9% (active); for `O=C(CCNc1n[nH]c(=O)[nH]c1=O)N/N=C\c1ccc(Br)cc1`: 0%.
As for `CC1(C)CC2CC(C)(CN2c2ncnc3ccc(Br)cc23)C1` (stereo not given), the activity change, negative = inhibition is -62.4% (active).
`Nc1[nH]c(C(=O)c2ccccc2)c(-c2ccncc2)c1C(=O)NCc1cccc2ccccc12`: the activity change, negative = inhibition was -19.1%.
The same measure for `CCCOc1ccccc1C1CC(=O)Nc2cc3c(cc21)OCO3` (stereo not given): -61.8% (active); for `Cc1ccc(S(=O)(=O)c2nnn3c2nc(N2CCN(c4ccccc4F)CC2)c2cc(Cl)ccc23)cc1C`: 11.3%.
Take `COc1ccccc1CNCc1ccc(C(=O)O)s1`: the activity change, negative = inhibition was -9.76%.
Turning to `CCCC[C@@H]1CN=C(N)N1CCc1cc(C(F)(F)F)cc(C(F)(F)F)c1`, the activity change, negative = inhibition was -75% (active).
The same measure for `Cc1cc(C)c2nc3nc(C)cc(C)c3c(N)c2c1`: -100% (active); for `COc1cccc(C2C(C(=O)Nc3ccc(C)cc3C)=C(C)Nc3c(C(=O)Nc4ccccc4)cnn32)c1` (stereo not given): -31.3%.
With `CCCN1CCc2nc(N3CCN(C)CC3)ncc2C1`, the activity change, negative = inhibition was 0.276%.
Regarding `Cc1ccc(C(=O)NC2CCCC(C)C2C)cc1S(=O)(=O)N1CCCCC1` (stereo not given), the activity change, negative = inhibition is -22.8%.
As for `COc1ccc(S(=O)(=O)N2CCCC(C(=O)Nc3ccc(NC(=O)c4ccccn4)cc3)C2)cc1` (stereo not given), the activity change, negative = inhibition was 62.8%.
As to `COCCNS(=O)(=O)c1cc(-c2nn3c(C)nnc3c3ccccc23)ccc1C`, the activity change, negative = inhibition is 6.92%.
The same measure for `COC(=O)c1c(C)oc2ccc(N(C(=O)Oc3ccccc3)S(=O)(=O)c3ccccc3)cc12`: -63.7% (active); for `CCN(C(=O)Cn1c(=O)nc(-c2ccccc2)c2cc(Cl)ccc21)c1cccc(C)c1`: -20.1%; for `O=C(CSc1n[nH]c(-c2ccccc2)n1)N1CCCCC1`: 61.5%.
On to `Cc1c(CCNC(=O)c2ccc(C(F)(F)F)cc2)sc2nc(-c3ccc(F)cc3)nn12`, for which the activity change, negative = inhibition was 33.8%.
As for `CC(C)Nc1nc(NCCOc2ccccc2Cl)c2sccc2n1`, the activity change, negative = inhibition is -35.9%.
The same measure for `CCCCCCCCCCCCn1ccc(=N)cc1`: -96.6% (active).
On to `COc1cccc(CNc2ncc(-c3ccccc3)n2C)c1`, for which the activity change, negative = inhibition is 34.7%.
In the case of `CC(CC(=O)Nc1ccccc1)n1ccnc1` (stereo not given), the activity change, negative = inhibition is 39%.
The same measure for `COc1ccc(NC(=O)C2CCCN(S(=O)(=O)c3c(C)[nH]c(=O)[nH]c3=O)C2)c(OC)c1` (stereo not given): 10.4%; for `CCOC(=O)c1cc2c(=O)n3ccccc3nc2n(CCCOC)c1=NC(=O)C(C)(C)Oc1ccc(Cl)cc1`: 6.81%; for `Cc1ccc(C)c(NC(=O)C2CCCN(S(=O)(=O)c3cn(C)cn3)C2)c1` (stereo not given): 44.9%.
In the case of `Cc1nnnn1/C(=C\c1ccccc1)C(=O)OCC(=O)N1CC2(C)CC1CC(C)(C)C2` (stereo not given), the activity change, negative = inhibition was -85.3% (active).
`O=[N+]([O-])c1ccc(Oc2ccc(F)cc2Br)c2ccncc12`: the activity change, negative = inhibition is -78.1% (active).
With `O=c1c(-c2ccc3c(c2)OCCO3)c(C(F)(F)F)oc2cc(O)cc(O)c12`, the activity change, negative = inhibition was -90.6% (active).
As for `CS(=O)(=O)c1ccccc1C(=O)Nc1ccc2sccc2c1`, the activity change, negative = inhibition is 22.5%.
As for `O=C(O)/C(=C/c1cccnc1)NC(=O)c1ccccc1`, the activity change, negative = inhibition was 6.75%.
The figure for `COC(=O)c1ccc(S(=O)(=O)c2ccc(C(=O)OC)s2)s1` is 23.7%.
In the case of `Cc1ccc(C)c(OCc2cc(C(=O)N3CCN(c4cnccn4)CC3)no2)c1`, the activity change, negative = inhibition is -30.5%.
The figure for `Cc1ccccc1-c1n[nH]c(=S)n1/N=C/c1ccc(-c2ccccc2Br)o1` is -88.9% (active).
As to `CCOC(=O)CN1C(=O)C(O)(CC(=O)c2ccccn2)c2ccccc21` (stereo not given), the activity change, negative = inhibition is 12.1%.
Take `O=C(CN1C(=O)COc2ccc(S(=O)(=O)N3CCOCC3)cc21)N1CCN(c2cccc(Cl)c2)CC1`: the activity change, negative = inhibition is -4.92%.
As for `c1c2c(cc3sc(N4CCCCC4)nc13)OCCO2`, the activity change, negative = inhibition is -64.2% (active).
Regarding `Cc1ccnc(SCC(=O)Nc2cccc(S(=O)(=O)N3CCOCC3)c2)n1`, the activity change, negative = inhibition was -25.4%.
The figure for `COc1ccc(-c2nc(-c3ccccc3)no2)c(OC)c1` is -60.9% (active); for `CC1=NNC(=O)C1CC(=O)N/N=C/c1ccncc1` (stereo not given) it is 42.5%.
As for `O=C(O)CN1c2cccc3cccc(c23)S1(=O)=O`, the activity change, negative = inhibition was 24.9%.
As to `CSc1ccc(Cl)c(C(=O)OCC(=O)N2CCNC2=O)c1`, the activity change, negative = inhibition is -17%.
On to `Cc1nc2nc(SCC(=O)NC3CCC(C)CC3)nn2c(C)c1Cc1ccccc1Cl` (stereo not given), for which the activity change, negative = inhibition is -21.3%.
The same measure for `O=C(CSc1ccc(-c2ccco2)nn1)NCc1ccc2c(c1)OCO2`: -3.61%.
Take `Cc1nc(SCCOc2ccc(Cl)cc2)[nH]c(=O)c1Cc1ccccc1`: the activity change, negative = inhibition is -7.29%.
Turning to `C[C@@H]1CN([C@H](C)CO)C(=O)CCCn2cc(nn2)CO[C@H]1CN(C)C(=O)Nc1ccc(N2CCCCC2)cc1`, the activity change, negative = inhibition is 5.98%.
For the molecule `CC1=NN(C(=O)c2ccc(Br)cc2)C(O)(c2ccccc2)C1` (stereo not given), the activity change, negative = inhibition was -17.6%.
The same measure for `COc1cc(Br)cc2cc(S(=O)(=O)c3ccccc3)c(=O)oc12`: 14.3%; for `O=C(CN1CCN(S(=O)(=O)c2ccc3ccccc3c2)CC1)NC(=O)NC1CCCCC1`: -4.61%.

These data come from PubChem BioAssay AID1259415 (National Center for Advancing Translational Sciences (NCATS), 2018).
